# Assay results as given in PubChem BioAssay (NCI).
# About 79,000 compounds went through this panel and 15% of them were active in at least one assay; those are over-represented in the sample as a whole. Values without a mark were called inactive. Active and inactive are the calls of the source. Cut-off read from the data, not from the text of the source: active = growth inhibition above about 70%; inactive = the rest.
# Experiments:
# [1] = NCI Yeast Anticancer Drug Screen. Data for the mlh1 strain (AID 171);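 note: 0% = growth of vehicle-treated control cultures of the same strain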; conditions: S. cerevisiae mlh1 strain growth inhibition, hits give high values
# How it was run: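 Read-out: growth inhibition versus vehicle controls. Strain: engineered yeast with a defined DNA repair or cell cycle defect, compound-treated.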
# [2] = NCI Yeast Anticancer Drug Screen. Data for the sgs1 strain (AID 173);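 note: 0% = growth of vehicle-only control cultures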; conditions: S. cerevisiae sgs1 mutant, hits give high values
# How it was run: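 Read-out: yeast growth inhibition relative to vehicle controls, following compound exposure of a strain with a defined DNA repair/cell cycle alteration.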
# [3] = NCI Yeast Anticancer Drug Screen. Data for the mlh1 rad18 strain (AID 175); conditions: S. cerevisiae mlh1 rad18 strain growth inhibition, hits give high values
# How it was run: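 Yeast w/ defined DNA-repair lesions; compound exposure; growth vs vehicle controls → % inhibition.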
# [4] = NCI Yeast Anticancer Drug Screen. Data for the rad18 strain (AID 177); conditions: S. cerevisiae rad18 mutant growth inhibition, hits give high values
# How it was run: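 Readout: growth inhibition vs vehicle controls. Cells: genetically altered yeast strain, DNA repair defect.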
# [5] = NCI Yeast Anticancer Drug Screen. Data for the rad52 strain (AID 147);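 note: 0% = growth of vehicle-treated control cultures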; conditions: S. cerevisiae rad52 mutant growth inhibition, hits give high values
# How it was run: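 Read-out: growth inhibition versus vehicle-treated controls. Cells were a DNA repair-deficient yeast strain treated with compounds.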
# [6] = NCI Yeast Anticancer Drug Screen. Data for the wt1 strain (AID 149);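 note: 0% = growth of vehicle-treated wt1 cultures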; conditions: S. cerevisiae wt1 strain (SPY 50644) growth inhibition, hits give high values
# How it was run: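 Readout: yeast growth inhibition, normalised to vehicle controls, in the wt1 strain exposed to test compounds.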
# [7] = NCI Yeast Anticancer Drug Screen. Data for the rad50EPP+ strain (AID 151);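 note: 0% = growth of vehicle-treated control cultures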; conditions: S. cerevisiae rad50 mutant strain, hits give high values
# How it was run: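 Growth inhibition read against vehicle controls in rad50EPP+ yeast, a strain altered in DNA damage repair, after compound exposure.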
# [8] = NCI Yeast Anticancer Drug Screen. Data for the mgt1 strain (AID 153); conditions: S. cerevisiae mgt1 mutant growth inhibition, hits give high values
# How it was run: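 mgt1 yeast grown with test compound; read-out is growth inhibition versus vehicle-treated cultures.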
# [9] = NCI Yeast Anticancer Drug Screen. Data for the rad50 strain (AID 155);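 note: 0% = growth of vehicle-only cultures of the same strain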; conditions: S. cerevisiae rad50 strain growth inhibition, hits give high values
# How it was run: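 Compounds were tested on a yeast strain with an engineered DNA damage repair alteration; the reported value is growth inhibition normalised to vehicle treatment.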
# [10] = NCI Yeast Anticancer Drug Screen. Data for the mec2-1 strain (AID 157); conditions: S. cerevisiae mec2-1 strain, hits give high values
# How it was run: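 Yeast mec2-1 mutant treated with compound. Readout: growth inhibition vs vehicle controls.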
# [11] = NCI Yeast Anticancer Drug Screen. Data for the rad14 strain (AID 159);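 note: 0% = growth of vehicle-treated control cultures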; conditions: S. cerevisiae rad14 strain growth inhibition, hits give high values
# How it was run: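 Compound-treated yeast with a defined DNA-repair lesion; growth inhibition normalised to vehicle-treated cultures.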
# [12] = NCI Yeast Anticancer Drug Screen. Data for the sgs1 mgt1 strain (AID 161);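 note: 0% = growth of cultures given vehicle only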; conditions: S. cerevisiae sgs1 mgt1 strain, hits give high values
# How it was run: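 Read-out: growth inhibition vs vehicle controls. Cells: mutant yeast strain deficient in DNA damage repair.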
# [13] = NCI Yeast Anticancer Drug Screen. Data for the CLN2oe strain (AID 163);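 note: 0% = growth of vehicle-only control cultures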; conditions: S. cerevisiae CLN2oe strain, hits give high values
# How it was run: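 Read-out: yeast growth inhibition, expressed relative to vehicle-only controls. The strain bears an engineered cell-cycle alteration.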
# [14] = NCI Yeast Anticancer Drug Screen. Data for the cln2 rad14 strain (AID 165);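 note: 0% = growth equal to vehicle treated cultures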; conditions: S. cerevisiae cln2 rad14 strain, hits give high values
# How it was run: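 cln2 rad14 yeast strain; compound exposure; growth inhibition read vs vehicle controls.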
# [15] = NCI Yeast Anticancer Drug Screen. Data for the bub3 strain (AID 167); conditions: S. cerevisiae bub3 mutant strain, hits give high values
# How it was run: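 Growth of a checkpoint-deficient yeast mutant is measured after compound exposure. Values represent inhibition relative to vehicle.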
# [16] = NCI Yeast Anticancer Drug Screen. Data for the wt2 strain (AID 169);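 note: 0% = growth of vehicle-treated yeast cultures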; conditions: S. cerevisiae wt2 strain growth inhibition, hits give high values
# How it was run: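 Read-out: growth inhibition versus vehicle-treated control cultures after compound exposure of the yeast strain.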
# [17] = at 5.0 µM (retest, dose inferred, filed as 0.5)
# [18] = at 50.0 µM (retest, dose inferred, filed as 5.0)
structure (smiles),measurement,setting,value
O=C1C=C(Br)C(=O)c2ccccc21,growth inhibition,[1]; at 1.2 µM,8%
same,growth inhibition,[1]; at 3.7 µM,11%
same,growth inhibition,[1]; at 11.0 µM,98% (active)
same,growth inhibition,[1]; at 33.0 µM,99% (active)
same,growth inhibition,[1]; at 100.0 µM,99% (active)
same,growth inhibition,[2]; at 1.2 µM,8%
same,growth inhibition,[2]; at 3.7 µM,19%
same,growth inhibition,[2]; at 11.0 µM,93% (active)
same,growth inhibition,[2]; at 33.0 µM,99% (active)
same,growth inhibition,[2]; at 100.0 µM,99% (active)
same,growth inhibition,[3]; [17],53%
same,growth inhibition,[3]; [18],99% (active)
same,growth inhibition,[3]; at 50.0 µM,99.1% (active)
same,growth inhibition,[4]; at 1.2 µM,5%
same,growth inhibition,[4]; at 3.7 µM,11%
same,growth inhibition,[4]; at 11.0 µM,82% (active)
same,growth inhibition,[4]; at 33.0 µM,99% (active)
same,growth inhibition,[4]; at 100.0 µM,98% (active)
CNC(=O)OCc1c2ccncc2c(C)c2c1[nH]c1ccccc12,growth inhibition,[5]; at 1.2 µM,59%
same,growth inhibition,[5]; at 3.7 µM,82% (active)
same,growth inhibition,[5]; at 11.0 µM,88% (active)
same,growth inhibition,[5]; at 33.0 µM,90% (active)
same,growth inhibition,[5]; at 100.0 µM,88% (active)
same,growth inhibition,[6]; at 1.2 µM,2%
same,growth inhibition,[6]; at 3.7 µM,6%
same,growth inhibition,[6]; at 11.0 µM,6%
same,growth inhibition,[6]; at 33.0 µM,21%
same,growth inhibition,[6]; at 100.0 µM,56%
same,growth inhibition,[7]; at 1.2 µM,1%
same,growth inhibition,[7]; at 3.7 µM,17%
same,growth inhibition,[7]; at 11.0 µM,14%
same,growth inhibition,[7]; at 33.0 µM,31%
same,growth inhibition,[7]; at 100.0 µM,45%
same,growth inhibition,[8]; at 1.2 µM,2%
same,growth inhibition,[8]; at 3.7 µM,21%
same,growth inhibition,[8]; at 11.0 µM,18%
same,growth inhibition,[8]; at 33.0 µM,34%
same,growth inhibition,[8]; at 100.0 µM,55%
same,growth inhibition,[9]; at 1.2 µM,33%
same,growth inhibition,[9]; at 3.7 µM,72% (active)
same,growth inhibition,[9]; [17],61%
same,growth inhibition,[9]; at 11.0 µM,82% (active)
same,growth inhibition,[9]; at 33.0 µM,86% (active)
same,growth inhibition,[9]; [18],75% (active)
same,growth inhibition,[9]; at 50.0 µM,56.4%
same,growth inhibition,[9]; at 100.0 µM,82% (active)
same,growth inhibition,[10]; at 1.2 µM,13%
same,growth inhibition,[10]; at 3.7 µM,60%
same,growth inhibition,[10]; [17],56%
same,growth inhibition,[10]; at 11.0 µM,84% (active)
same,growth inhibition,[10]; at 33.0 µM,90% (active)
same,growth inhibition,[10]; [18],89% (active)
same,growth inhibition,[10]; at 50.0 µM,73.8% (active)
same,growth inhibition,[10]; at 100.0 µM,87% (active)
same,growth inhibition,[11]; at 1.2 µM,23%
same,growth inhibition,[11]; at 3.7 µM,80% (active)
same,growth inhibition,[11]; at 11.0 µM,89% (active)
same,growth inhibition,[11]; at 33.0 µM,92% (active)
same,growth inhibition,[11]; at 100.0 µM,89% (active)
same,growth inhibition,[12]; [17],40%
same,growth inhibition,[12]; [18],13%
same,growth inhibition,[12]; at 50.0 µM,51.5%
same,growth inhibition,[13]; at 1.2 µM,6%
same,growth inhibition,[13]; at 3.7 µM,19%
same,growth inhibition,[13]; at 11.0 µM,21%
same,growth inhibition,[13]; at 33.0 µM,34%
same,growth inhibition,[13]; at 100.0 µM,57%
same,growth inhibition,[14]; [17],44%
same,growth inhibition,[14]; [18],84% (active)
same,growth inhibition,[14]; at 50.0 µM,83.2% (active)
same,growth inhibition,[15]; at 1.2 µM,-41%
same,growth inhibition,[15]; at 3.7 µM,-56%
same,growth inhibition,[15]; [17],-12%
same,growth inhibition,[15]; at 11.0 µM,-27%
same,growth inhibition,[15]; at 33.0 µM,0%
same,growth inhibition,[15]; [18],-48%
same,growth inhibition,[15]; at 50.0 µM,-12.1%
same,growth inhibition,[15]; at 100.0 µM,39%
same,growth inhibition,[16]; at 1.2 µM,-17%
same,growth inhibition,[16]; at 3.7 µM,-21%
same,growth inhibition,[16]; at 11.0 µM,-9%
same,growth inhibition,[16]; at 33.0 µM,-1%
same,growth inhibition,[16]; at 100.0 µM,42%
same,growth inhibition,[2]; at 1.2 µM,67%
same,growth inhibition,[2]; at 3.7 µM,76% (active)
same,growth inhibition,[2]; at 11.0 µM,84% (active)
same,growth inhibition,[2]; at 33.0 µM,85% (active)
same,growth inhibition,[2]; at 100.0 µM,84% (active)
same,growth inhibition,[3]; [17],33%
same,growth inhibition,[3]; [18],71% (active)
same,growth inhibition,[3]; at 50.0 µM,82.8% (active)
same,growth inhibition,[4]; at 1.2 µM,89% (active)
same,growth inhibition,[4]; at 3.7 µM,93% (active)
same,growth inhibition,[4]; at 11.0 µM,93% (active)
same,growth inhibition,[4]; at 33.0 µM,91% (active)
same,growth inhibition,[4]; at 100.0 µM,87% (active)
